ChEMBL document CHEMBL4296182, “CO-ADD screening of NIH NCI Diversity Set V”
For part of these data: Potency and affinity values are given separately.

Key:
Staphylococcus aureus = assay: Antibacterial activity against Staphylococcus aureus MRSA ATCC 43300 (CO-ADD:GP_020); MIC in CAMBH media using NBS plates, by Resazurin F(560/590); assay type: functional; settings: Concentration 20 uM, ASSAY_TEST Inhibition of Bacterial Growth, detection method Resazurin, Fluorescence (ex560/em590), MEDIA CAMHB, plate type 384well, CORNING #3640, time 18 hr
Acinetobacter baumannii = assay: Antibacterial activity against Acinetobacter baumannii ATCC 19606 (CO-ADD:GN_034); MIC in CAMBH media using NBS plates, by Resazurin F(560/590); assay type: functional; settings: Concentration 20 uM, ASSAY_TEST Inhibition of Bacterial Growth, detection method Resazurin, Fluorescence (ex560/em590), MEDIA CAMHB, plate type 384well, CORNING #3640, time 18 hr
Escherichia coli = assay: Antibacterial activity against Escherichia coli ATCC 25922 (CO-ADD:GN_001); MIC in CAMBH media using NBS plates, by Resazurin F(560/590); assay type: functional; settings: Concentration 20 uM, ASSAY_TEST Inhibition of Bacterial Growth, detection method Resazurin, Fluorescence (ex560/em590), MEDIA CAMHB, plate type 384well, CORNING #3640, time 18 hr
Klebsiella pneumoniae = settings: Concentration 20 uM; ASSAY_TEST Inhibition of Bacterial Growth; detection method Absorption (OD600); MEDIA CAMHB; plate type 384well; NBS; CORNING #3640; time 18 hr
Candida albicans = settings: 20 µM
Cryptococcus neoformans = settings: Concentration 20 uM; ASSAY_TEST Inhibition of Fungal Growth; detection method Resazurin; Absorption (OD600-OD570); plate type 384well; NBS; CORNING #3640

Structure (SMILES) | Inhibition (Staphylococcus aureus) [%] | Inhibition (Acinetobacter baumannii) [%] | Inhibition (Escherichia coli) [%] | Inhibition (Klebsiella pneumoniae) [%] | Inhibition (Candida albicans) [%] | Inhibition (Cryptococcus neoformans) [%]
COC(=O)C(=Cc1ccccc1[N+](=O)[O-])C(=O)OC | -1.4 | -8.17 | 9.13 | 10.58 | 9.98 | -18.32
CSc1ncc2ncn(C3OC(CO)C(O)C3O)c2n1 (centres undefined) | 5.7 | 9.73 | -9.56 | 13.33 | 3.06 | -1.46
O=C1c2cccc(Sc3ccccc3)c2C(=O)c2c(Sc3ccccc3)cccc21 | 13.79 | -8.62 | 22.23 | 3.23 | 0.05 | -7.69
Cc1nc(C(N)=O)nc2ccccc12 | 17.26 | -10.29 | 6.82 | 15.63 | 0.61 | 1.62
O=C1c2ccccc2C(=O)c2c(Nc3ccc(CCO)cc3)ccc(O)c21 | 19.9 | 1.68 | 9.39 | 4.66 | -0.52 | -4.75
O=C1Nc2ccccc2C1(c1ccc(O)cc1)c1ccc(O)cc1 [OXYPHENISATINE] | 24.64 | -10.84 | 13.68 | 5.85 | 2.96 | -4.24
CCn1c2ccccc2c2cc(NC(=O)Nc3ccc([N+](=O)[O-])cc3C)ccc21 | 15.43 | 8.35 | 6.19 | 0.72 | 18.4 | 0.49
Nc1ccccc1SC1CC(=O)N(c2ccc(Cl)c(Cl)c2)C1=O (centres undefined) | 1.48 | 12.22 | 0.8 | 8.81 | 8.62 | -1.72
CC(C)(C)C(=O)Nc1ccc(NC(=O)C(C)(C)C)cc1 | -3.56 | 6.93 | 0.85 | 26.03 | 6.58 | 1.66
N=C(N)Nc1nc2cc([N+](=O)[O-])ccc2[nH]1 | 9.17 | -6.93 | 5.92 | 26.99 | -2.1 | -6.56
CC1(C)CC[C@]2(C(=O)n3ccnc3)CC[C@]3(C)[C@H](C(=O)C=C4[C@@]5(C)C=C(C#N)C(=O)C(C)(C)[C@@H]5CC[C@]43C)[C@@H]2C1 | -14.27 | -18.52 | 7.42 | 10.75 | 4.81 | -0.45
c1ccc2c(c1)[nH]c1c3ccccc3sc21 | 12.39 | -1.18 | 0.28 | 11.83 | 5.08 | -2.59
CSc1nc(Cl)c(Br)c(Nc2cnc(O)nc2O)n1 | 5.42 | 6.52 | -1.71 | 4.64 | -2.17 | 0.33
Oc1nc(S)ncc1Oc1ccc(Cl)cc1Cl | 8.02 | 11.12 | 2.19 | 10.84 | 6.27 | -6.95
c1ccc(CSc2nc3c[nH]cnc-3n2)cc1 | 8.72 | -4.41 | 6.08 | 8.84 | 0.41 | 13.03
Oc1ccc(Cc2ccccc2Cl)c(O)c1 | 14.48 | -16.11 | 10.23 | 8.44 | -1.58 | -12.35
CCOC(=O)c1cc[nH]c1CC(=O)NC | 7.18 | 12.41 | -1.94 | 10.9 | 1.71 | -10.3
COc1ccccc1/C=C1\Cc2ccccc2C1=O | -0.35 | 7.42 | -7.65 | 12 | 10.8 | -2
c1cc2c3c(cccc3c1)NC1(CCC3(CC1)Nc1cccc4cccc(c14)N3)N2 | 1.15 | 7 | 12.93 | 19.89 | 2.38 | -5.58
Cc1cc2c(c(C#N)c1C)NC=NC2C (centres undefined) | 11.79 | -0.59 | 15.46 | 8.12 | -2.89 | -13.76
CCOC(=O)N1CCc2cc(OC)c(OC)c3c2c1cc1cc(OC)c(OC)cc13 | -2.61 | -15.62 | 19.24 | 9.85 | 5.76 | -3.38
O=C(/C=C\c1ccc(O)c(O)c1)OC1C(O)CC(OC(=O)/C=C/c2ccc(O)c(O)c2)(C(=O)O)CC1O (centres undefined) | 21.21 | -10.3 | 9.77 | 14 | -2.85 | -1.87

Structure (SMILES) | Inhibition (Staphylococcus aureus) [%] | Inhibition (Acinetobacter baumannii) [%] | Inhibition (Escherichia coli) [%] | Inhibition (Klebsiella pneumoniae) [%] | Inhibition (Candida albicans) [%] | Inhibition (Cryptococcus neoformans) [%]
Cc1nnc2nc(-c3ccccc3)nc(-c3ccccc3)n12 | -12.94 | 8.22 | 2.26 | 4.14 | 4.58 | -11.59
O=C(O)Cc1ccc(/N=N/c2c(O)c(C(=O)O)cc3ccccc23)cc1 | 6.99 | 6.89 | 1.22 | 11.34 | -4.81 | -5.37
COC(=O)[C@H]1[C@H]2C[C@@H]3c4[nH]c5cc(OC)ccc5c4CCN3C[C@H]2C[C@@H](OC(=O)CC(C)=O)[C@@H]1OC | 16.88 | -0.32 | 11.28 | 5.93 | -0.86 | -1.53
C#CCCOC(=O)Nc1ccccc1 | 2.35 | -10.74 | 7.7 | 4.67 | 2.19 | -13.66
CC(=O)Nc1ccc2cc3ccc(NC(C)=O)cc3nc2c1 | 13.51 | 10.7 | 0.73 | 15.61 | 3.5 | -4.12
O=S1(=O)CCC(N(/N=C/c2ccco2)c2ccccc2)C1 (centres undefined) | 6.29 | -4.36 | -3.36 | 6.93 | -2.37 | -1.06
CSc1ccc(NC(=O)Nc2cc(C)ccn2)cc1 | 4.66 | -16.85 | 9.5 | 13.34 | 0.13 | -8.58
CC1=CC(=O)C(/C(C)=N/c2ccccc2Cl)C(=O)O1 (centres undefined) | 7.59 | 14.34 | -12.7 | 12.66 | 20.8 | 0.4
O=[N+]([O-])c1ccc(-c2ncc(-c3ccc(Br)cc3)o2)cc1 | 5.59 | 6.16 | 2.7 | 5.71 | 5.85 | -3.69
c1ccc(-c2cn3ccccc3n2)cc1 | 26.82 | -4.96 | 13.79 | 17.46 | -0.09 | -2.58
COc1ccc(OC)c(NC(=O)c2cc3oc4ccccc4c3cc2O)c1 | 13.76 | 8.19 | 5.92 | 9.42 | -3.33 | -0.7
O=C(O)C(c1ccccc1)C1(O)CCCCC1 (centres undefined) | 4.6 | -11.34 | 11.15 | 5.64 | 0.92 | -11.66
CCOC(=O)Cc1cnc(S)nc1O | 9.6 | -11.54 | 7.99 | 8.74 | 1.43 | -1.74
Cl.O=C(O)c1ccc(NCc2nc3ccccc3[nH]2)cc1 | 0.21 | -0.88 | -3.07 | 12.5 | 1.6 | -6.81
FC(F)(F)c1cccc(-c2nc3nc(Cl)c(Cl)nc3[nH]2)c1 | -14.72 | 9.89 | 3.39 | 6.13 | 4.41 | 33.54
CN1C=C/C(=C/[N+](=O)[O-])N(C)C1=O | 9.11 | -6.18 | 4.71 | 0.88 | 1.05 | -5.15
COc1ccc(CN2CCOC2=O)cc1OC | 2.93 | -8.7 | 2.98 | 20.13 | -0.97 | -5.16
COc1cc(NCc2ccccc2O)c2ncccc2c1 | -0.91 | -6.99 | 7.11 | 7.53 | 4.54 | -12.51
O=[N+]([O-])c1ccc(Cn2cnc3c(O)ncnc32)cc1 | 10.19 | 8.82 | 7.89 | 11.73 | 2.42 | -11.97
O=C(Nc1ccc(Cl)cc1)c1cc2c(cc1O)[nH]c1ccccc12 | -1.15 | -12.34 | 2.48 | 13.56 | 8.44 | -5.53
O=C(Nc1cccc(Cl)c1)Nn1cnnc1 | 17.05 | 8.62 | 2.61 | 6 | 3.98 | -3.41
O=c1[nH]nc(-c2cc(-c3ccccc3)nc3ccccc23)o1 | 7.26 | -11.03 | 4.61 | 4.91 | 0.17 | -2.09
